Experiments:
Experiment in all cases: PBM binding z-score (relative to random genomic background probes); higher = stronger binding; sequences stand for … in GC…GCGATTGACAGCGTAGAATGAAGG
[1] = test system: FXR:RXRa (NR concentration 270 nM, RXRa partner concentration 90 nM)
How it was run: (§1)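 Custom Agilent 4×180K protein-binding microarrays carried double-stranded probes, each with a 34-nt variable region. These regions held direct-repeat seeds, single-nucleotide variants, half-site ablations and random human genomic background sequences. Ligand-free nuclear receptor dimers were incubated on the arrays for 1 h, antibodies against each partner (one per run) detected binding, and scanned fluorescence was regression-normalized. Binding z-scores take the random background probes as reference.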

[2] = test system: LXRa:RXRa (NR concentration 270 nM, RXRa partner concentration 90 nM)
How it was run: as §1

[3] = test system: LXRa homodimer (NR concentration 270 nM)
How it was run: as §1

[4] = test system: LXRb:RXRa (NR concentration 270 nM, RXRa partner concentration 90 nM)
How it was run: as §1

[5] = test system: LXRb homodimer (NR concentration 270 nM)
How it was run: as §1

[6] = test system: PPARa:RXRa (NR concentration 270 nM, RXRa partner concentration 90 nM)
How it was run: as §1

[7] = test system: PPARg:RXRa (NR concentration 180 nM, RXRa partner concentration 90 nM)
How it was run: as §1

[8] = test system: PPARg:RXRa 270nM:90nM, anti-RXR (NR concentration 270 nM, RXRa partner concentration 90 nM)
How it was run: as §1

[9] = test system: PPARg:RXRa 30nM:10nM, anti-RXR (NR concentration 30 nM, RXRa partner concentration 10 nM)
How it was run: as §1

[10] = test system: PPARg:RXRa 90nM:30nM, anti-RXR (NR concentration 90 nM, RXRa partner concentration 30 nM)
How it was run: as §1

[11] = test system: PPARg:RXRa DBDmut IVT, anti-RXR (DBD mutation: RXRa K156A/R161A, NR concentration 270 nM, RXRa partner concentration 90 nM)
How it was run: as §1

[12] = test system: PPARg:RXRa IVT, anti-PPARg (NR concentration 270 nM, RXRa partner concentration 90 nM)
How it was run: as §1

[13] = test system: PPARg DBDmut:RXRa IVT, anti-PPARg (DBD mutation: PPARg1 K132A/R137A, NR concentration 270 nM, RXRa partner concentration 90 nM)
How it was run: as §1

[14] = test system: PPARg DBDmut IVT, anti-PPARg (DBD mutation: PPARg1 K132A/R137A, NR concentration 270 nM)
How it was run: as §1

[15] = test system: PPARg homodimer (NR concentration 180 nM)
How it was run: as §1

[16] = test system: PXR:RXRa (NR concentration 270 nM, RXRa partner concentration 90 nM)
How it was run: as §1

[17] = test system: PXR homodimer (NR concentration 270 nM)
How it was run: as §1

[18] = test system: RARa:RXR (NR concentration 270 nM, RXRa partner concentration 90 nM)
How it was run: as §1

[19] = test system: RARa homodimer (NR concentration 270 nM)
How it was run: as §1

[20] = test system: RARb:RXRa (NR concentration 270 nM, RXRa partner concentration 90 nM)
How it was run: as §1

Row | Sequence | PBM binding z-score [1] | PBM binding z-score [2] | PBM binding z-score [3] | PBM binding z-score [4] | PBM binding z-score [5] | PBM binding z-score [6] | PBM binding z-score [7] | PBM binding z-score [8] | PBM binding z-score [9] | PBM binding z-score [10] | PBM binding z-score [11] | PBM binding z-score [12] | PBM binding z-score [13] | PBM binding z-score [14] | PBM binding z-score [15] | PBM binding z-score [16] | PBM binding z-score [17] | PBM binding z-score [18] | PBM binding z-score [19] | PBM binding z-score [20]
1 | GGAACGAGGGCATTCGAGTTGCTAGCATGGCGAT | 0.791 | 0.5 | -0.577 | -0.157 | -0.675 | 0.953 | 0.443 | 0.479 | -0.435 | -0.173 | 2.56 | 2.02 | -0.0761 | -0.825 | -0.911 | 2.3 | -0.0583 | 0.598 | -0.778 | 1.8
2 | AATACAGGGTCACTAGGCCAGAGGAGGTACGAAT | 5.85 | 4.93 | 0.963 | 3.62 | 1.31 | 5.54 | 8.18 | 6.63 | 3.82 | 5.65 | 3.99 | 5.89 | 1.86 | 1.11 | 2.18 | 2.95 | 0.559 | 4.12 | 0.96 | 4.17
3 | CTCGAGAGGTCGGTTGAGGTGAGTATACGGATAA | 2.48 | 1.8 | -0.0602 | 2.2 | -0.474 | 2.93 | 0.425 | 0.591 | -0.178 | 0.092 | 0.581 | 0.606 | -0.792 | -0.363 | 0.728 | 3.5 | 0.389 | 2.64 | -0.682 | 2.05
4 | CCAGACAGGTGAGAATGTAACTCAGCCTCGATTA | -0.153 | -0.116 | -0.13 | -0.00314 | -0.187 | 0.0169 | 0.376 | -0.212 | -0.0571 | -0.437 | 0.965 | 0.029 | -1.25 | 0.0266 | 0.565 | -0.276 | 0.0874 | -0.141 | 1.11 | 0.234
5 | GCTAGTTGGTCAGTAAAAGGTCACCCACCGGTCG | 3.38 | 4.1 | 4.23 | 3.6 | 0.649 | 4.11 | 2.48 | 4.29 | 2.04 | 3.67 | 0.689 | 2.81 | 0.204 | -0.0831 | 5.31 | 4.84 | 1.27 | 5.99 | 3.9 | 4.28
6 | ACCTCTAGGTAAAGTTCAGTGAAAGATCGATAGA | 0.698 | 1.23 | 0.94 | 0.893 | 0.102 | 1.58 | 1.08 | 2.32 | 0.584 | 1.63 | 1.91 | 1.47 | -0.268 | 0.284 | 0.684 | 1.61 | 1.03 | 0.806 | 0.172 | 2.41
7 | CCTTACGCGTCAAGGTTATAGCACGGGTGGTACG | 0.452 | 0.749 | 0.096 | 0.771 | 0.153 | 1.14 | 0.691 | -0.0885 | -0.308 | 0.0411 | 0.185 | -0.0236 | -0.542 | -0.798 | 0.726 | 0.65 | 0.0877 | 1.02 | 0.124 | 0.97
8 | CCTCGGAGGACAACGGGAGGTCAGAGCTGCCAGA | 1.17 | 2.32 | 1.9 | 1.52 | -0.594 | 2.1 | 0.336 | 0.563 | -0.741 | -0.147 | -0.505 | 0.451 | -1.39 | -1.24 | 2.26 | 2.45 | 0.352 | 2.8 | 0.367 | 2.92
9 | CCTATTAGTTGAACATAAGGGCAACCGAAGCTCG | 0.402 | 0.518 | 0.603 | 0.454 | 0.71 | 0.594 | 0.576 | 0.441 | 0.18 | 0.415 | 0.458 | 0.463 | 0.856 | 0.515 | 1.56 | 0.574 | 0.963 | 0.973 | 1.2 | 1.38
10 | AGAATGAGGTTAGGATCAGGGAAACAGAATACAT | 0.875 | 0.506 | -0.0173 | 1.16 | 0.0197 | 2.19 | 1.11 | 1 | 0.649 | 0.78 | 1.28 | 1.5 | 1.12 | 0.953 | 1.27 | 0.668 | 0.603 | 0.932 | 1.08 | 1.37
11 | CCTACTGGGCCAAAAAGGTCGTTGATGCCGATAA | 0.402 | 0.901 | 0.0143 | 1.24 | -0.786 | 2.45 | 1.08 | 1.81 | 0.344 | 1.24 | 3.16 | 2.91 | -0.0977 | -1.31 | 0.923 | 1.69 | 0.426 | 1.77 | 0.0186 | 1.48
12 | TCTATTAGGTGATTAGGGCAACCGAAACAGCGGA | 0.654 | 0.587 | 0.0646 | 0.425 | 0.526 | 1.86 | 2.13 | 2.98 | 3.56 | 2.97 | 4.87 | 4.81 | 2.12 | 1.04 | 0.876 | 0.422 | 0.211 | 0.593 | 0.993 | 1.37
13 | ATCGTAAGGTCGAAGGTGAGTATACCCACCCGAA | 2.6 | 1.9 | -0.314 | 1.71 | 0.36 | 3.41 | 3.62 | 3.7 | 1.42 | 3.36 | -0.143 | 1.54 | 1.22 | -0.311 | 1.79 | 1.87 | -0.0484 | 3.33 | 0.0373 | 2.74
14 | TTACCAAGGTGAGCTGAGGACGTTGATCCAACTC | 1.1 | -0.166 | -0.767 | -0.542 | -1.14 | 0.258 | -0.0163 | -0.267 | -0.263 | -0.212 | 0.681 | 1.36 | -0.327 | -0.329 | -0.722 | 2.25 | -0.289 | 1.03 | -0.906 | 1.05
